# Measured values taken from the supplement of paper PMC6555819.
# What was measured:
# Experiment in all cases: PBM binding z-score (relative to random genomic background probes); higher = stronger binding; sequences stand for … in GC…GCGATTGACAGCGTAGAATGAAGG
# [1] = test system: PPARg:RXRa DBDmut IVT, anti-RXR (DBD mutation: RXRa K156A/R161A, NR concentration 270 nM, RXRa partner concentration 90 nM)
# Procedure, shortened: (§1)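 On custom Agilent 4×180K arrays, double-stranded probes with 34-nt variable regions carried direct-repeat seeds, single-nucleotide variants, half-site ablations or random human genomic background. Ligand-free nuclear receptor dimers were applied for 1 h, and binding was read with antibodies against each partner (one per run). Binding z-scores come from regression-normalized fluorescence, with the random background probes as reference.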
# [2] = test system: PPARg:RXRa IVT, anti-PPARg (NR concentration 270 nM, RXRa partner concentration 90 nM)
# Procedure, shortened: as §1
# [3] = test system: PPARg DBDmut:RXRa IVT, anti-PPARg (DBD mutation: PPARg1 K132A/R137A, NR concentration 270 nM, RXRa partner concentration 90 nM)
# Procedure, shortened: as §1
# [4] = test system: PPARg DBDmut IVT, anti-PPARg (DBD mutation: PPARg1 K132A/R137A, NR concentration 270 nM)
# Procedure, shortened: as §1
# [5] = test system: PPARg homodimer (NR concentration 180 nM)
# Procedure, shortened: as §1
# [6] = test system: PXR:RXRa (NR concentration 270 nM, RXRa partner concentration 90 nM)
# Procedure, shortened: as §1
# [7] = test system: PXR homodimer (NR concentration 270 nM)
# Procedure, shortened: as §1
# [8] = test system: RARa:RXR (NR concentration 270 nM, RXRa partner concentration 90 nM)
# Procedure, shortened: as §1
# [9] = test system: RARa homodimer (NR concentration 270 nM)
# Procedure, shortened: as §1
# [10] = test system: RARb:RXRa (NR concentration 270 nM, RXRa partner concentration 90 nM)
# Procedure, shortened: as §1
# [11] = test system: RARb homodimer (NR concentration 270 nM)
# Procedure, shortened: as §1
# [12] = test system: RARg:RXRa (NR concentration 270 nM, RXRa partner concentration 90 nM)
# Procedure, shortened: as §1
# [13] = test system: RARg homodimer (NR concentration 270 nM)
# Procedure, shortened: as §1
# [14] = test system: RXRa DBDmut IVT, anti-RXR (DBD mutation: RXRa K156A/R161A, NR concentration 90 nM)
# Procedure, shortened: as §1
# [15] = test system: RXRa homodimer (NR concentration 180 nM)
# Procedure, shortened: as §1
# [16] = test system: THRa homodimer (NR concentration 90 nM)
# Procedure, shortened: as §1
# [17] = test system: VDR:RXRa (NR concentration 270 nM, RXRa partner concentration 90 nM)
# Procedure, shortened: as §1
# [18] = test system: VDR homodimer (NR concentration 270 nM)
# Procedure, shortened: as §1
# [19] = test system: THRa:RXRa (NR concentration 90 nM, RXRa partner concentration 90 nM)
# Procedure, shortened: as §1
Sequence,PBM binding z-score [1],PBM binding z-score [2],PBM binding z-score [3],PBM binding z-score [4],PBM binding z-score [5],PBM binding z-score [6],PBM binding z-score [7],PBM binding z-score [8],PBM binding z-score [9],PBM binding z-score [10],PBM binding z-score [11],PBM binding z-score [12],PBM binding z-score [13],PBM binding z-score [14],PBM binding z-score [15],PBM binding z-score [16],PBM binding z-score [17],PBM binding z-score [18],PBM binding z-score [19]
CAAACTAGGTCACCGTAAGGTCAAAGTCCGCATG,8.08,9.03,2.73,1.86,6.09,6.21,2.62,7.31,1.95,5.57,5.88,8.26,7.64,2.47,6.67,5.45,6.28,4.19,
CCTGCTAGGACAATGGTCAGCTAAAGCAGCTCGC,0.194,-0.56,-1.25,-2.24,-1.14,-0.961,-0.715,-0.928,-0.846,0.219,-0.0607,-0.421,-0.262,0.179,-0.865,-0.399,,-0.794,0.0505
CAAACTAGGTCACGAAAGGTCAAAGTGGAATGAC,8.3,9.14,4.86,3.3,6.09,7.22,2.33,7.85,4.81,5.72,5.92,7.79,8.41,2.4,8.35,2.81,,3.84,5.24
CAAACTAGGTCAAAGGTCAAAGCCGAGCCAACCA,8.36,8.57,2.64,1.45,4.45,6.85,1.41,9.13,2.5,5.94,5.47,8.97,7.51,2.57,10.7,1.74,,2.99,
ATCGAAGGGTCGAAGGTGAGTATACCCACCCGAA,-0.959,1.2,0.357,-0.0817,0.676,1.64,-0.184,2.48,-0.374,2.15,1.32,2.67,1.99,0.0916,3.12,-0.355,,0.519,1.05
TAGCATAGGTCATGCGGGCCAGTATAGTGTCGGC,1,2.48,0.261,-0.165,1.08,2.83,0.0553,3.38,-0.53,4.13,3.46,4.99,4.91,0.439,,-0.558,4.32,0.259,2.55
GCATATAGGTAATTCAAGGTGAAAGTCCGATTGT,3.96,3.53,0.595,0.845,0.811,0.919,0.171,2.33,0.378,0.678,0.847,0.546,0.26,0.583,0.756,1.67,,0.292,
